Source: PubChem BioAssay (NCATS)
Records with an inconclusive call do not appear. Activity calls are given as the source filed them. Unless noted, calls follow the shape of the dose curve; as a rule, active = well fitted curve in the direction sought with a large enough effect; inconclusive = small, poorly fitted or top-dose-only effect, or another doubt; inactive = no such curve, though single readings can be large; an effect the other way counts as inactive or inconclusive.

Legend:
[1] = qHTS Assay for Lipid Storage Modulators (AID 1519; calls by dose curve); details: Drosophila S3 cells, BODIPY lipid droplet/cell ratio, laser cytometry, cells loaded with oleic acid
Method in brief: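 Cells seeded at 5,000 per well were treated with compounds over a concentration series and loaded with oleic acid (400 uM, as added). Lipid droplet fluorescence (488 nm excitation, 500-530 nm channel) was read by laser-scanning cytometry and normalized to 20 uM Triacsin C.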

[2] = target: Ubiquitin carboxyl-terminal hydrolase 1 (Homo sapiens) (UniProt O94782); test: Inhibitors of USP1/UAF1: Pilot qHTS (AID 504865); details: purified USP1/UAF1, Ub-rhodamine cleavage fluorescence; series mostly up to 114 µM;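 also: rhodamine fluorescence freed from ubiquitin-rhodamine substrate followed over time; top concentration of the series differs between compounds; % is scaled to controls: 0 for no effect and ±100 for the full control effect; nearly all actives have a fitted effect of over 35% in size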
Sequence of Ubiquitin carboxyl-terminal hydrolase 1 (Homo sapiens) (O94782 whole entry, looked up): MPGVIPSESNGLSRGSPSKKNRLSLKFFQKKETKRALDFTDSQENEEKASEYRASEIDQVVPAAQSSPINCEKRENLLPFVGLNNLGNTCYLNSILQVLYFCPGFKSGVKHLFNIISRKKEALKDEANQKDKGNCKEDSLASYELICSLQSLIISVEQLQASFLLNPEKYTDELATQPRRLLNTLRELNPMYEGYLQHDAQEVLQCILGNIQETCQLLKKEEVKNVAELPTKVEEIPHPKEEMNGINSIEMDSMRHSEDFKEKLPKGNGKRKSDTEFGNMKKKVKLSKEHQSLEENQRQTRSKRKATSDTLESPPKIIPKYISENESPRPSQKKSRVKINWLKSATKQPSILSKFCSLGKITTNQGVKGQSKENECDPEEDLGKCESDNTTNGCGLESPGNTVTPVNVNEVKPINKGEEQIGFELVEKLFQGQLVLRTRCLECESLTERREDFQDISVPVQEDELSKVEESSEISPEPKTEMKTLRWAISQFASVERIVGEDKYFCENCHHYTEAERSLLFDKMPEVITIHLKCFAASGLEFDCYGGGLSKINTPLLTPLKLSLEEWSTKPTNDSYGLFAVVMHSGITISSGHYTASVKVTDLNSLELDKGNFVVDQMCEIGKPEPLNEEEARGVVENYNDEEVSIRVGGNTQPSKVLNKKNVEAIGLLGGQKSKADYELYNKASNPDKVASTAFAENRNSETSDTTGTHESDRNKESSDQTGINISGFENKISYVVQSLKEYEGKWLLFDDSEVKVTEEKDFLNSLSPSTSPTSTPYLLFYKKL
Method in brief: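 USP1/UAF1 complex (1nM) preincubated with compound 15 min at room temperature, then Ub-Rho substrate (150nM final) added. Fluorescence read kinetically at 480/540 nm, 6 reads every 60 seconds. Buffer: 50mM HEPES pH 7.8, 0.5mM EDTA, 0.1 mg/ml BSA, 1mM TCEP, 0.01% Tween-20.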

[3] = target: DNA dC->dU-editing enzyme APOBEC-3G (Homo sapiens) (UniProt Q9HC16); test: qHTS for inhibitors of Vif-A3G interactions: Validation (AID 588379); details: Vif-A3G protein interaction assay; series mostly up to 46.1 µM; also: 0% is about no effect
Sequence of DNA dC->dU-editing enzyme APOBEC-3G (Homo sapiens) (Q9HC16 whole entry, looked up): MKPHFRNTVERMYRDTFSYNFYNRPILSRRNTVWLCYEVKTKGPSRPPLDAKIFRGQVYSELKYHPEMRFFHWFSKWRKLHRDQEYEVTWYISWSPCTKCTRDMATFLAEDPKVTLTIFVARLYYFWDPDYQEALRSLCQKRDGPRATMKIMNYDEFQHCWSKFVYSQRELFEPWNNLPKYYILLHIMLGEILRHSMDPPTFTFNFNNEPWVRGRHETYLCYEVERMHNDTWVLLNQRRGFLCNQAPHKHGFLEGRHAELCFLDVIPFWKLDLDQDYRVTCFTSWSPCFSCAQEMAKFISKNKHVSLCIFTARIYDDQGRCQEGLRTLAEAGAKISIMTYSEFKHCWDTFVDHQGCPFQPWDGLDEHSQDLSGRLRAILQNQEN
Method in brief: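 Yellow fluorescence (Ex 488, Em 500-530) of Vif-coexpressing HeLa A3G-eYFP cells, scanned by Acumen cytometer, reports blocked A3G degradation. Cells plated at 700/well overnight at 37 deg C before compound addition, then a further overnight compound incubation at 37 deg C.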

[4] = Cell Viability - LYMP1-002 - Assay at 24 hr (AID 993); details: LYMP1-002 lymphoblastoid cells viability; series mostly up to 92.2 µM; also: % is scaled to controls: 0 for no effect and ±100 for the full control effect
Method in brief: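 CellTiter-Glo luminescence (intracellular ATP) after 24 h compound exposure, 37 C, in LYMP1-002 human lymphoblastoid cells; decreased ATP taken as cytotoxicity. AC50 from standard Hill fit of concentration-response curves.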

[5] = qHTS Assay for Identification of Small Molecule Inducers of Hypoxia Response (AID 2120; active = well fitted curve in the direction sought with a large enough effect in the signal ratio, with a control signal flat, not every such curve was filed as active; the % refers to the signal ratio; also: 0% is about no effect); details: hypoxia response reporter cells, beta-lactamase ratio readout; series mostly up to 104 µM
Method in brief: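 Read-out: CCF4 FRET emission ratio 460nm/530nm (excitation 405nm), converted to %Activity, with AC50 fitted across a compound titration. ME-180 cells carried an HRE-driven beta-lactamase reporter; compound exposure 17 h, 37 degrees C.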

[6] = target: Estrogen receptor (Homo sapiens) (UniProt P03372); test: qHTS assay for small molecule antagonists of estrogen receptor alpha signaling (AID 588513; active = well fitted curve in the direction sought with a large enough effect in the signal ratio, with a control signal flat, not every such curve was filed as active; the % refers to the signal ratio; also: % is scaled to controls: 0 for no effect and ±100 for the full control effect); details: ER-alpha-UAS-bla HEK293, beta-lactamase ratio, antagonist mode; series mostly up to 76.9 µM
Sequence of Estrogen receptor (Homo sapiens) (P03372 whole entry, looked up): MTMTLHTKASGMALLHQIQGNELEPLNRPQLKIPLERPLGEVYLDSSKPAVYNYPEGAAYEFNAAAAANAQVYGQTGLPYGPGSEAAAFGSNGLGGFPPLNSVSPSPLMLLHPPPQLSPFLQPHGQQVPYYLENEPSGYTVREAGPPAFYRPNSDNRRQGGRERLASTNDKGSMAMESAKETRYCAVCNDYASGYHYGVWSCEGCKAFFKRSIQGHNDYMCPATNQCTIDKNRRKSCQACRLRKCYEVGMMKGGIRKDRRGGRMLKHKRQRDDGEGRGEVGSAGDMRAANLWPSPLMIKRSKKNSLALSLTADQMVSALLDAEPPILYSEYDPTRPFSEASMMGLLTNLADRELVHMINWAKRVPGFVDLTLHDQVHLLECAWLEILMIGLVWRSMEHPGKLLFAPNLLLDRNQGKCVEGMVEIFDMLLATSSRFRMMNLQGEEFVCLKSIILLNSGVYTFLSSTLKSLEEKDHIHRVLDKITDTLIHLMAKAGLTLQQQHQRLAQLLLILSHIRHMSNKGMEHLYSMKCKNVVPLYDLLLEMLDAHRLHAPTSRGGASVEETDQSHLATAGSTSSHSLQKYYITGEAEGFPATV
Method in brief: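 ER-alpha-UAS-bla GripTite HEK 293 cells in medium with 2% charcoal/dextran-treated FBS were preincubated 4 h at 37 C, dosed with compound (1:2 titration), stimulated with 0.5nM 17-beta-estradiol for 18 h, then read by CCF4 beta-lactamase fluorescence.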

[7] = target: Glucocorticoid receptor (Homo sapiens) (UniProt P04150); test: qHTS assay for small molecule agonists of glucocorticoid receptor signaling (AID 588532; active = well fitted curve in the direction sought with a large enough effect in the signal ratio, with a control signal flat; the % refers to the signal ratio;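 also: 100% = dexamethasone at 0.1 µM and 0% = DMSO only wells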); details: HeLa MMTV-bla, beta-lactamase ratio, agonist, 18 h; stronger effect = higher value; percent of dexamethasone control, DMSO zero
Sequence of Glucocorticoid receptor (Homo sapiens) (P04150 whole entry, looked up): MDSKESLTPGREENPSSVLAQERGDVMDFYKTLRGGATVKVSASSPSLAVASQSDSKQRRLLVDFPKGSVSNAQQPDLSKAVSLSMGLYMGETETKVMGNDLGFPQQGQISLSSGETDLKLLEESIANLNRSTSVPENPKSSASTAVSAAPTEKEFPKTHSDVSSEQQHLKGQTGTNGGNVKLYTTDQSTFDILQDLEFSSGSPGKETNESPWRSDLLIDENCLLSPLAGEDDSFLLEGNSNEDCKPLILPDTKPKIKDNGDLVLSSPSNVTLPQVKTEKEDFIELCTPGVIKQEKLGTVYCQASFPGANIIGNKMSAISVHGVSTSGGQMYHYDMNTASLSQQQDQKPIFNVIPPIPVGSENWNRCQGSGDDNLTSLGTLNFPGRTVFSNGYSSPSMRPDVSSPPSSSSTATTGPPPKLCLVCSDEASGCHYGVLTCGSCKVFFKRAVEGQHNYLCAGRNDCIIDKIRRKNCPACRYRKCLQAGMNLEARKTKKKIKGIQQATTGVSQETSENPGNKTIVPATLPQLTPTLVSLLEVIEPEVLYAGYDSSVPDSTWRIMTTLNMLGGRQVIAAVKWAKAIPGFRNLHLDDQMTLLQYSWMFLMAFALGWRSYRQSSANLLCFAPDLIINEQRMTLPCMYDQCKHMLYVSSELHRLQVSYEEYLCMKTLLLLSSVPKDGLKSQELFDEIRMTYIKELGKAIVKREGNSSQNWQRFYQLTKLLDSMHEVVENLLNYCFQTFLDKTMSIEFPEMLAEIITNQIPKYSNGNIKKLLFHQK
Method in brief: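 Titration series, up to 92 uM, applied to GRE-bla HeLa cells for 18 h at 37 C. Detection by CCF4 FRET substrate after 2 h at RT.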

[8] = target: Glucocorticoid receptor (Homo sapiens) (UniProt P04150); test: qHTS assay for small molecule antagonists of glucocorticoid receptor signaling (AID 588533; active = well fitted inhibition curve with a large enough effect in the signal ratio, with a control signal flat, not every such curve was filed as active; the % refers to the signal ratio;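 also: cells stimulated with 2 nM dexamethasone as agonist; % is scaled to controls: 0 for no effect and ±100 for the full control effect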); details: HeLa MMTV-bla, GRE beta-lactamase ratio, antagonist mode, 18 h; series mostly up to 76.8 µM
Method in brief: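 Antagonist-mode qHTS: compound titrations added to GRE-bla HeLa cells, then dexamethasone 2 nM final; 18 h, 37 C. CCF4 FRET fluorescence normalized to dexamethasone and DMSO; IC50 from Hill fit.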

[9] = qHTS assay for small molecule antagonists of peroxisome proliferator-activated receptor delta signaling (AID 588535; active = well fitted inhibition curve with a large enough effect in the signal ratio, with a control signal flat, not every such curve was filed as active; the % refers to the signal ratio;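 as to max response: cells co-treated with a PPAR-delta agonist as stimulator during compound exposure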); details: HEK293T PPARd-UAS-bla, beta-lactamase FRET ratio, 18 h; 460 nm channel
Method in brief: (§1)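 Compounds tested in titration on PPAR-delta-UAS-bla HEK293T cells grown in charcoal/dextran-stripped serum (2%); beta-lactamase activity read via CCF4 emission at 460 and 530 nm.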

[10] = target: Peroxisome proliferator-activated receptor delta (Homo sapiens) (UniProt Q03181); test: as above; details: HEK293T PPARd-UAS-bla, beta-lactamase FRET ratio, 18 h; series mostly up to 76.7 µM
Method in brief: as §1

[11] = target: Peroxisome proliferator-activated receptor gamma (Homo sapiens) (UniProt P37231); test: qHTS assay for small molecule agonists of peroxisome proliferator-activated receptor gamma signaling (AID 588536; active = well fitted curve in the direction sought with a large enough effect in the signal ratio, with a control signal flat, not every such curve was filed as active; the % refers to the signal ratio;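 also: 0% = DMSO basal wells and 100% = rosiglitazone at 2 µM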); details: HEK293 PPARg-UAS-bla, beta-lactamase ratio, 16 h, percent of rosiglitazone response, DMSO as zero; series mostly up to 76.7 µM
Sequence of Peroxisome proliferator-activated receptor gamma (Homo sapiens) (P37231 whole entry, looked up): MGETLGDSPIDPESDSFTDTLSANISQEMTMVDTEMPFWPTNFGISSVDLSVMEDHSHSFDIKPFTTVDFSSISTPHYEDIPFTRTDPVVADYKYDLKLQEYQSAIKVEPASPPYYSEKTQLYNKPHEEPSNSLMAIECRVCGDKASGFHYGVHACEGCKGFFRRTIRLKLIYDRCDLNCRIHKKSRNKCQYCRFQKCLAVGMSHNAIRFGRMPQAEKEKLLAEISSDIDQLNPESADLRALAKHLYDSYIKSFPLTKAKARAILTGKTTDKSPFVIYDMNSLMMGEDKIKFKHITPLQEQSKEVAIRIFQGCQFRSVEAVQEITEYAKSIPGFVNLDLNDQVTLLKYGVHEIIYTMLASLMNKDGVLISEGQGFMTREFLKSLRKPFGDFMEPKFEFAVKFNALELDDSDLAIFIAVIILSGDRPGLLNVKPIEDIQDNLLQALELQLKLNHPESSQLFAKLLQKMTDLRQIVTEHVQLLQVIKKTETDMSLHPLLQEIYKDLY
Method in brief: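 Using GeneBLAzer HEK293 cells, response was quantified by CCF4 fluorescence and normalized between basal DMSO (0%) and rosiglitazone 2 uM (100%); curves yielded half-maximal stimulation concentration and efficacy.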

[12] = target: Vitamin D3 receptor (Homo sapiens) (UniProt P11473); test: qHTS assay for small molecule antagonists of vitamin D receptor signaling (AID 588541; calls by dose curve;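 also: receptor activated by calcitriol during compound treatment; % is scaled to controls: 0 for no effect and ±100 for the full control effect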); details: HEK293T VDR-UAS-bla, beta-lactamase ratio, antagonist mode; series mostly up to 76.7 µM
Sequence of Vitamin D3 receptor (Homo sapiens) (P11473 whole entry, looked up): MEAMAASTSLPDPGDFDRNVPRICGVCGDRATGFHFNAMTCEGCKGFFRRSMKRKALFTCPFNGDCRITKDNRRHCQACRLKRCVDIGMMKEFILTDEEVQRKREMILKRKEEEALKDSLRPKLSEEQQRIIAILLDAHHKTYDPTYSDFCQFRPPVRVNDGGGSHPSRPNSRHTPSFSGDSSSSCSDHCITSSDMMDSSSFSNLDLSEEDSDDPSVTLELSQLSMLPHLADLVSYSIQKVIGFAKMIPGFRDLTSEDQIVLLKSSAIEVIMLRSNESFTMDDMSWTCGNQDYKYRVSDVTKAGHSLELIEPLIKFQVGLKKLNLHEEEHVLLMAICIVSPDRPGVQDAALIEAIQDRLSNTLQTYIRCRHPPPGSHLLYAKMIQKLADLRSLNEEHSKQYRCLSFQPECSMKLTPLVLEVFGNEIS
Method in brief: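 VDR-UAS-bla HEK293T cells (2000/well, 2% charcoal-stripped FBS) were treated with titrated compounds plus 1-alpha,25-dihydroxyvitamin D3 (50 nM or 3 nM final) for 16 h at 37 C. CCF4 beta-lactamase fluorescence was read; Hill fits gave IC50.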

[13] = target: Vitamin D3 receptor (Homo sapiens) (UniProt P11473); test: qHTS assay for small molecule agonists of vitamin D receptor signaling (AID 588543; calls by dose curve;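 also: 0% = DMSO basal and 100% = reference agonist control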); details: HEK293T VDR-UAS-bla, beta-lactamase ratio, 16 h; series mostly up to 76.8 µM
Method in brief: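 GeneBLAzer VDR-UAS-bla HEK293T cells in 2% charcoal-stripped FBS medium were dosed with compound titrations for 16 h at 37 °C; CCF4 β-lactamase readout (405 nm ex, 460/530 nm em). EC50 and efficacy from Hill fits, normalized to 50 nM calcitriol (100%) and DMSO (0%).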

[14] = qHTS assay for small molecule agonists of retinoid X receptor alpha signaling (AID 588544); details: HEK293T RXRa-UAS-bla, beta-lactamase reporter, 18 h; 530 nm emission
[15] = target: ATP-dependent 6-phosphofructokinase (Trypanosoma brucei brucei) (UniProt O15648); test: qHTS Assay to Find Inhibitors of T. brucei phosphofructokinase: hit validation (AID 492961); details: T. brucei PFK, ADP-Glo luminescence; series mostly up to 51.4 µM
Sequence of ATP-dependent 6-phosphofructokinase (Trypanosoma brucei brucei) (O15648 whole entry, looked up): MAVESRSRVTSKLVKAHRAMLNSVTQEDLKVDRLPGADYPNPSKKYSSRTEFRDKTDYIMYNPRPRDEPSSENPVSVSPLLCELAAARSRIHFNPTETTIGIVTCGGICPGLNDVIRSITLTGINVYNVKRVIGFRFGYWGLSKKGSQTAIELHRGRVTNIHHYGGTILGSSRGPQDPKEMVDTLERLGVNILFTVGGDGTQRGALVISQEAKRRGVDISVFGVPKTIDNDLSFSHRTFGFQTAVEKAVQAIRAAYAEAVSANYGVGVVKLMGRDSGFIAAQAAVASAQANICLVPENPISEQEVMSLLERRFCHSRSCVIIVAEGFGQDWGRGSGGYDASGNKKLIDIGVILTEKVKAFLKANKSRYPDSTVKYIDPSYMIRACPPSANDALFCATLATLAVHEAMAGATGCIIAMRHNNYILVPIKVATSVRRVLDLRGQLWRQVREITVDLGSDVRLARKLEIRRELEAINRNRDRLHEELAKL
Method in brief: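 Percent activity derived from corrected luminescence, normalized between 0x and 1x enzyme controls, then fitted to concentration-response curves. Conditions: 1.25 nM PFK, 0.1 mM ATP, 0.5 mM F6P, 45 min RT.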

[16] = Cell Viability - LYMP1-002 - Assay at 40 hr (AID 994); details: LYMP1-002 lymphoblastoid cell viability; series mostly up to 92.2 µM;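 also: 0% = DMSO only and full inhibition = 92 µM tetraoctylammonium bromide; nearly all actives have a fitted effect of over 60% in size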
Method in brief: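 qHTS cytotoxicity; 2500 cells/well, 5 hr 37 C settle, compound 40 hr 37 C. CellTiter-Glo, 30 min RT, luminescence (ATP). Concentration-response, Hill fit → AC50. Pos. ctrl tetraoctylammonium bromide.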

[17] = target: Estrogen receptor (Homo sapiens) (UniProt P03372); test: qHTS assay for small molecule agonists of estrogen receptor alpha signaling (AID 588514; calls by dose curve;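 also: 0% = vehicle only and 100% = reference agonist; nearly all actives have a fitted effect of over 70% in size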); details: ER-alpha-UAS-bla HEK293, beta-lactamase ratio, 18 h, percent of full estradiol response, vehicle zero; series mostly up to 76.8 µM
Method in brief: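 Read-out: CCF4 fluorescence from a beta-lactamase reporter in ER-alpha-UAS-bla HEK 293 cells after 18 hrs of compound exposure at 37 C. Normalized to 20 nM 17-beta-estradiol (100%) and DMSO (0%).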

[18] = target: Androgen receptor (Homo sapiens) (UniProt P10275); test: qHTS assay for small molecule agonists of androgen receptor signaling (AID 588515; active = well fitted curve in the direction sought with a large enough effect in the signal ratio, with a control signal flat; the % refers to the signal ratio; also: % is scaled to controls: 0 for no effect and ±100 for the full control effect); details: AR-UAS-bla HEK293, beta-lactamase ratio, agonist 16 h; stronger effect = higher value
Sequence of Androgen receptor (Homo sapiens) (P10275 whole entry, looked up): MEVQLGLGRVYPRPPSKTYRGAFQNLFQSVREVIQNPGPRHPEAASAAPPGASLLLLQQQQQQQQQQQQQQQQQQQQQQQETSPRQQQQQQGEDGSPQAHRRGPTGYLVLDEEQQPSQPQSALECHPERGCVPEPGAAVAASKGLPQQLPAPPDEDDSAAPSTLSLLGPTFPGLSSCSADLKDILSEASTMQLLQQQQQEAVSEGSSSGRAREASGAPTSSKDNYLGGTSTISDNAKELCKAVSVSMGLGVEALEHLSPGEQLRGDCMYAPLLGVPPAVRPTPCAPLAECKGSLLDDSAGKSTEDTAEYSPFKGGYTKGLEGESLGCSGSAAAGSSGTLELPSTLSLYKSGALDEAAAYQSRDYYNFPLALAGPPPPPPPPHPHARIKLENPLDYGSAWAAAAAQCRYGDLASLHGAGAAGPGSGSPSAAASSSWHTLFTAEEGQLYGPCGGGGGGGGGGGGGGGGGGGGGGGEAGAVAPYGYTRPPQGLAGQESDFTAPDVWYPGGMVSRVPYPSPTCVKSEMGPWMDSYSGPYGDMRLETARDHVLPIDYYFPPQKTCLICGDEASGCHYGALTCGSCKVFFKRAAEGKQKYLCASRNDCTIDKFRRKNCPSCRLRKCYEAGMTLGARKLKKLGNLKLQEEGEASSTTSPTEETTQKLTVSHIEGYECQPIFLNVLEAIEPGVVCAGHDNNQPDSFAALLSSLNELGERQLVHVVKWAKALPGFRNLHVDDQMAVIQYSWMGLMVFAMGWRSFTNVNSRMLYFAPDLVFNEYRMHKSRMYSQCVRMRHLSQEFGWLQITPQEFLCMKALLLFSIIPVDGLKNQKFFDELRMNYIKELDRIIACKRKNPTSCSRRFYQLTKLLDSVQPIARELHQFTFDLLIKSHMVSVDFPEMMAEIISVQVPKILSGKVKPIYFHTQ
Method in brief: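 Stimulation of an AR-responsive β-lactamase reporter in GripTite HEK293 cells was measured after 16 h compound exposure at 37 °C, via CCF4 fluorescence after 2 h RT. EC50 from Hill fits, normalized to R1881 at 30 nM.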

[19] = measured here: cell count channel max response
[20] = measured here: lipid channel max response

## Nc1nc2c(ncn2[C@@H]2O[C@H](CO)[C@@H](O)[C@H]2O)c(=O)[nH]1
[1]; at 57.5 µM (top of the series)
  activity change, negative = inhibition: -2.55% (inactive)
[1]; [19]
  max response: -11.6%
[1]; [20]
  max response: -14.4%
[2]
  outcome: inactive
[3]
  outcome: inactive

## Nc1ccccc1N
[4]
  outcome: inactive
[5]
  outcome: inactive
[6]
  outcome: inactive
[7]
  activation: 10.6% (inactive)
[8]
  outcome: inactive
[9]
  max response: -23.4%
[10]
  outcome: inactive
[11]
  outcome: inactive
[12]
  outcome: inactive
[13]
  outcome: inactive
[14]
  max response: 12.1%

## CC[C@]1(O)CC2CN(CCc3c([nH]c4ccccc34)[C@@](C(=O)OC)(c3cc4c(cc3OC)N(C)[C@H]3[C@@](O)(C(=O)OC)[C@H](OC(C)=O)[C@]5(CC)C=CCN6CC[C@]43[C@@H]65)C2)C1 (stereo not given in full)
[15]
  outcome: inactive

## COc1ccc(C[C@H](N)C(=O)N[C@@H]2[C@H](O)[C@H](n3cnc4c(N(C)C)ncnc43)O[C@@H]2CO)cc1
[2]
  outcome: inactive

## COc1ccc2c(OC)c3ccoc3nc2c1OC
[1]; at 25.7 µM (top of the series)
  activity change, negative = inhibition: -9.25% (inactive)
[1]; [19]
  max response: 0.385%
[1]; [20]
  max response: -6.85%
[2]
  outcome: inactive
[3]
  outcome: inactive

## CC(=O)O[C@@H]1CC(C)=C2[C@H]1[C@H](C)CC[C@H]2/C=C(\C)C(=O)O
[4]
  outcome: inactive
[16]
  outcome: inactive
[5]
  outcome: inactive
[6]
  outcome: inactive
[17]
  outcome: inactive
[18]
  activation: -3.27% (inactive)
[7]
  activation: 9.44% (inactive)
[8]
  outcome: inactive
[11]
  outcome: inactive
[12]
  outcome: inactive
[13]
  outcome: inactive
[14]
  max response: 12.6%
